Compounds without any hit were thinned out: in the full panel of roughly 79,000, 15% have a hit. Unmarked numbers belong to inactive results. Calls of active or inactive are those of the source. Cut-off read from the data, not from the text of the source: active = growth inhibition above about 70%; inactive = the rest.
Assay: NCI Yeast Anticancer Drug Screen. Data for the rad14 strain (AID 159);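 note: 0% = growth of vehicle-treated control cultures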
Conditions: S. cerevisiae rad14 strain growth inhibition, hits give high values
Procedure: Growth inhibition of yeast strains with defined genetic alterations is measured as a screen for potential anti-cancer activity. Selected strains with alterations in DNA damage repair or cell cycle control were exposed to compounds and growth inhibition was measured relative to vehicle treated controls. The strain used in this assay is rad14

| Structure (SMILES) | growth inhibition (at 1.2 µM) [%] | growth inhibition (at 3.7 µM) | growth inhibition (at 11.0 µM) | growth inhibition (at 33.0 µM) | growth inhibition (at 100.0 µM) |
| --- | --- | --- | --- | --- | --- |
| Cc1cccc2c1C1c3c(C)cccc3C(CC(=O)O)CC1CC2 (stereo not given) | 5 | 83% (active) | 98% (active) | 95% (active) | 90% (active) |
| Oc1c2c(c(O)c3ccccc13)C1(N=N2)c2ccccc2Oc2ccccc21 | 17 | 44% | 98% (active) | 96% (active) | 92% (active) |
| O=P(C(=S)Nc1c(Cl)cccc1Cl)(c1ccccc1)c1ccccc1 | -13 | -14% | -16% | -18% | 94% (active) |
| CCOP(=O)(OCC)/C(C#N)=C/c1ccc(-c2ccc(F)cc2F)o1 | -1 | -1% | -2% | -3% | 1% |
| OC(c1ccccc1)(c1ccccc1)c1nccc2ccccc12 | 3 | 2% | 3% | 3% | 39% |
| CCOC(=O)/C(=C\c1cccc(C)c1)C(C)=O | -6 | -7% | 38% | 93% (active) | 99% (active) |
| O=C1CC(C(O)(C(F)(F)F)C(F)(F)Cl)CCC1C(O)(C(F)(F)F)C(F)(F)Cl (stereo not given) | 66 | 50% | 85% (active) | 97% (active) | 99% (active) |
| O=C(NOC(=O)c1ccc([N+](=O)[O-])cc1)c1ccc(Cl)cc1 | -52 | -27% | -7% | 88% (active) | 97% (active) |

From PubChem BioAssay (NCI)
